# From article PMC7862700, “An all-to-all approach to the identification of sequence-specific readers for epigenetic DNA modifications on cytosine”
# How the values were obtained:
# Assay in all cases: DAPPL (digital affinity profiling via proximity ligation, sequencing); 10 mM Tris-HCl pH 7.5, 50 mM NaCl, 1 mM DTT, 4% glycerol, room temperature, 30 min; GST-TFs on glutathione beads, 16-mer random dsDNA library, 0.1% formaldehyde crosslink after washing; high values mean tight binding
# Details in all cases: protein: recombinant; tags: N-terminal GST; dsDNA, one strand shown
# [1] = target: T1, ERF (Homo sapiens, UniProt P50548 1-548)
# T1 sequence: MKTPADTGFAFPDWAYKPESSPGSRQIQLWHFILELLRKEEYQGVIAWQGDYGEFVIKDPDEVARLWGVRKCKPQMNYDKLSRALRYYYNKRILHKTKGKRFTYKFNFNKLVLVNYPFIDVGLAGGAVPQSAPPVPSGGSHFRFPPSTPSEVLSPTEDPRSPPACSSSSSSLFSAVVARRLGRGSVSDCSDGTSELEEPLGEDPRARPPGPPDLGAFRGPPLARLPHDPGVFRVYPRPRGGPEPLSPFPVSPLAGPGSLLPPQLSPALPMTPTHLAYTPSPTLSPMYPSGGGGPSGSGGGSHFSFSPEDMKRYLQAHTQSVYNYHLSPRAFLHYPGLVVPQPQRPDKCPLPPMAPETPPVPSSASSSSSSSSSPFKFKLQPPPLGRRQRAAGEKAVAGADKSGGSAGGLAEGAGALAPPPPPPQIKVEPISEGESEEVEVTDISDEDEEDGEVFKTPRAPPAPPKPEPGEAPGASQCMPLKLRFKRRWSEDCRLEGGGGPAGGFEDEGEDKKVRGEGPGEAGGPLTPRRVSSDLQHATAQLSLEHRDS
# How it was run: (§1)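 Binding signal is each hexamer's read frequency for a factor divided by its frequency in the tag-only sample. The factors were GST-fused human transcription factors from yeast, captured on glutathione beads, DNA-barcoded and pooled with that sample. Pools were incubated with 200 nmole of a random double-stranded 16-mer DNA library in Tris/NaCl/DTT/glycerol buffer at room temperature for 30 min, then washed, crosslinked with 0.1% formaldehyde, proximity-ligated with BsaI/T4 ligase (1 h, 37 °C), PCR-amplified and sequenced on an Illumina NextSeq500.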
# [2] = target: T2, ETV3L (Homo sapiens, UniProt Q6ZN32 1-361)
# T2 sequence: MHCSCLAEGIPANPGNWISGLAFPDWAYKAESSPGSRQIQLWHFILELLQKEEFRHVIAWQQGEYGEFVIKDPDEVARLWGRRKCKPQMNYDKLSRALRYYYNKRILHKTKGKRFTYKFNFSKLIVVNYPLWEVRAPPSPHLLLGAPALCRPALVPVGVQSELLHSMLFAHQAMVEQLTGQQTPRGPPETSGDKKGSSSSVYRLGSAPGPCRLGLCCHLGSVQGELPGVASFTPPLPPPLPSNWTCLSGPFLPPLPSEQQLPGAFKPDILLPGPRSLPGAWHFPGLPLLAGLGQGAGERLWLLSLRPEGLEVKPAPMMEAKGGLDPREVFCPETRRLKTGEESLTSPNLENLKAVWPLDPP
# How it was run: as §1
# [3] = target: T3, ETS2 (Homo sapiens, UniProt P15036 1-469)
# T3 sequence: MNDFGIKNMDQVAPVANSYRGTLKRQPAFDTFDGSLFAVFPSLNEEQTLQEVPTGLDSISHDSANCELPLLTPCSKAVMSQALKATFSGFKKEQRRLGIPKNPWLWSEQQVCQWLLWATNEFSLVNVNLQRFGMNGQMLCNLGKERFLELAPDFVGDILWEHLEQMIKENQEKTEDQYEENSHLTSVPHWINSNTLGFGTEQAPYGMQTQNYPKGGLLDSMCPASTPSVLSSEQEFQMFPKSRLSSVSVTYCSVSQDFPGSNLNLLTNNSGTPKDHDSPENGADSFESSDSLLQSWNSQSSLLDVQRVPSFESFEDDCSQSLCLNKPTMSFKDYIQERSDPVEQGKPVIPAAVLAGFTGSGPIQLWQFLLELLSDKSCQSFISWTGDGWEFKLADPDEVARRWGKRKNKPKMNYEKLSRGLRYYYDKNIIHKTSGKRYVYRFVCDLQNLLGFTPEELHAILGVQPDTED
# How it was run: as §1
# [4] = target: T4, SPDEF (Homo sapiens, UniProt O95238 1-335)
# T4 sequence: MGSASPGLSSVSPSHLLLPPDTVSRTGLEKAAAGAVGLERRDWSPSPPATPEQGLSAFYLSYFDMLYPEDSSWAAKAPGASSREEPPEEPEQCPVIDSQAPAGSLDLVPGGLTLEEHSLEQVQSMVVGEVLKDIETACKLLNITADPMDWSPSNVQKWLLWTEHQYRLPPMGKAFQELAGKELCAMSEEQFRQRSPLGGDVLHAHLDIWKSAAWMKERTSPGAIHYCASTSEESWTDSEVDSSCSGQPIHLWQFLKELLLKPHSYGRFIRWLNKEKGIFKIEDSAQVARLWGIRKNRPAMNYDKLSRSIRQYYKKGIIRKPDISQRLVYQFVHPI
# How it was run: as §1
# [5] = target: T5, ETV7 (Homo sapiens, UniProt Q9Y603 1-341)
# T5 sequence: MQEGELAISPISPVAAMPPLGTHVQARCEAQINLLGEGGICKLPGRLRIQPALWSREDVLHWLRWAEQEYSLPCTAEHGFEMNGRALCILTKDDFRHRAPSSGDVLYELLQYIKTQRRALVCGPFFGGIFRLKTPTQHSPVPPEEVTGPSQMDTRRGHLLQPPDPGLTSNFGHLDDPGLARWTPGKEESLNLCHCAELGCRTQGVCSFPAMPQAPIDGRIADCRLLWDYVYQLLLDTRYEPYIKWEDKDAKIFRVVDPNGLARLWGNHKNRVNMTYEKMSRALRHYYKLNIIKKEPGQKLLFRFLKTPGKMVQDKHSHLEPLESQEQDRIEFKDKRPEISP
# How it was run: as §1
# [6] = target: T6, ELF5 (Homo sapiens, UniProt Q9UKW6-2 1-255)
# T6 sequence: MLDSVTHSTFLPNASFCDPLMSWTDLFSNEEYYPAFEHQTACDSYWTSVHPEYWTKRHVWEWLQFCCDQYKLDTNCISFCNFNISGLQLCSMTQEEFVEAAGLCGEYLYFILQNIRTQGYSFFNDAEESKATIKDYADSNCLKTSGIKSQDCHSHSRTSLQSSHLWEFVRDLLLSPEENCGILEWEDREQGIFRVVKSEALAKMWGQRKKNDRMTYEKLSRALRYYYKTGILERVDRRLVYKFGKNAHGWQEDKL
# How it was run: as §1
# [7] = target: T7, ETV3 (Homo sapiens, UniProt P41162-2 1-143)
# T7 sequence: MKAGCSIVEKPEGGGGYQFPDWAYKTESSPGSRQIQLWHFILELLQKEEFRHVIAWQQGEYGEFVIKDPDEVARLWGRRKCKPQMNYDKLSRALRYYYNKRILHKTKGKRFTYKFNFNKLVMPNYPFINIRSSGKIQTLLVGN
# How it was run: as §1
# [8] = target: ETV6 (Homo sapiens, UniProt P41212 1-452)
# How it was run: as §1
# Sequence of ETV6 (P41212 whole entry): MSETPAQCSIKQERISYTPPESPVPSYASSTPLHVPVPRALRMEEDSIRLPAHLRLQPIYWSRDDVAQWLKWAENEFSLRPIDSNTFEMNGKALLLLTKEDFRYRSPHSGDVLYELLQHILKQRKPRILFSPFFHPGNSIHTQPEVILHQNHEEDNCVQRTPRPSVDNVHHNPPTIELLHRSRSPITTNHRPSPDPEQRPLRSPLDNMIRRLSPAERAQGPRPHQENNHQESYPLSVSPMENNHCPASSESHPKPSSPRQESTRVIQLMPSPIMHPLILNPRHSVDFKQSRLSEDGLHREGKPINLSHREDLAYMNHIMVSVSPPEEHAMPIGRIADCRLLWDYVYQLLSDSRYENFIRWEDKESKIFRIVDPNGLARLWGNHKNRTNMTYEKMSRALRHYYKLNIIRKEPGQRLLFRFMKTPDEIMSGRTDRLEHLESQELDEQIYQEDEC
Sequence,binding signal [1],binding signal [2],binding signal [3],binding signal [4],binding signal [5],binding signal [6],binding signal [7],binding signal [8]
TATACT,"1.3 fold enrichment (6-mer frequency, TF over GST control)","1.29 fold enrichment (6-mer frequency, TF over GST control)","1.38 fold enrichment (6-mer frequency, TF over GST control)","1.52 fold enrichment (6-mer frequency, TF over GST control)","1.31 fold enrichment (6-mer frequency, TF over GST control)","1.34 fold enrichment (6-mer frequency, TF over GST control)","1.34 fold enrichment (6-mer frequency, TF over GST control)","1.45 fold enrichment (6-mer frequency, TF over GST control)"
CGACCC,"1.36 fold enrichment (6-mer frequency, TF over GST control)","1.28 fold enrichment (6-mer frequency, TF over GST control)","1.29 fold enrichment (6-mer frequency, TF over GST control)","1.44 fold enrichment (6-mer frequency, TF over GST control)","1.28 fold enrichment (6-mer frequency, TF over GST control)","1.26 fold enrichment (6-mer frequency, TF over GST control)","1.4 fold enrichment (6-mer frequency, TF over GST control)","1.29 fold enrichment (6-mer frequency, TF over GST control)"
GTCCCG,"1.22 fold enrichment (6-mer frequency, TF over GST control)","1.3 fold enrichment (6-mer frequency, TF over GST control)","1.22 fold enrichment (6-mer frequency, TF over GST control)","1.34 fold enrichment (6-mer frequency, TF over GST control)","1.19 fold enrichment (6-mer frequency, TF over GST control)","1.23 fold enrichment (6-mer frequency, TF over GST control)","1.32 fold enrichment (6-mer frequency, TF over GST control)","1.13 fold enrichment (6-mer frequency, TF over GST control)"
CCGAAA,"1.22 fold enrichment (6-mer frequency, TF over GST control)","1.2 fold enrichment (6-mer frequency, TF over GST control)","1.22 fold enrichment (6-mer frequency, TF over GST control)","1.17 fold enrichment (6-mer frequency, TF over GST control)","1.24 fold enrichment (6-mer frequency, TF over GST control)","1.18 fold enrichment (6-mer frequency, TF over GST control)","1.19 fold enrichment (6-mer frequency, TF over GST control)","1.28 fold enrichment (6-mer frequency, TF over GST control)"
TGCATC,"1.4 fold enrichment (6-mer frequency, TF over GST control)","1.34 fold enrichment (6-mer frequency, TF over GST control)","1.39 fold enrichment (6-mer frequency, TF over GST control)","1.88 fold enrichment (6-mer frequency, TF over GST control)","1.37 fold enrichment (6-mer frequency, TF over GST control)","1.35 fold enrichment (6-mer frequency, TF over GST control)","1.29 fold enrichment (6-mer frequency, TF over GST control)","1.33 fold enrichment (6-mer frequency, TF over GST control)"
CTTGTT,"1.17 fold enrichment (6-mer frequency, TF over GST control)","1.17 fold enrichment (6-mer frequency, TF over GST control)","1.15 fold enrichment (6-mer frequency, TF over GST control)","1.05 fold enrichment (6-mer frequency, TF over GST control)","1.27 fold enrichment (6-mer frequency, TF over GST control)","1.27 fold enrichment (6-mer frequency, TF over GST control)","1.2 fold enrichment (6-mer frequency, TF over GST control)","1.12 fold enrichment (6-mer frequency, TF over GST control)"
TTTTTT,"1.18 fold enrichment (6-mer frequency, TF over GST control)","1.18 fold enrichment (6-mer frequency, TF over GST control)","1.09 fold enrichment (6-mer frequency, TF over GST control)","1.22 fold enrichment (6-mer frequency, TF over GST control)","1.26 fold enrichment (6-mer frequency, TF over GST control)","1.14 fold enrichment (6-mer frequency, TF over GST control)","1.2 fold enrichment (6-mer frequency, TF over GST control)","1.11 fold enrichment (6-mer frequency, TF over GST control)"
CTGCAG,"1.07 fold enrichment (6-mer frequency, TF over GST control)","1.18 fold enrichment (6-mer frequency, TF over GST control)","1.18 fold enrichment (6-mer frequency, TF over GST control)","1.1 fold enrichment (6-mer frequency, TF over GST control)","1.13 fold enrichment (6-mer frequency, TF over GST control)","1.09 fold enrichment (6-mer frequency, TF over GST control)","1.07 fold enrichment (6-mer frequency, TF over GST control)","1.11 fold enrichment (6-mer frequency, TF over GST control)"
ATGATT,"1.18 fold enrichment (6-mer frequency, TF over GST control)","1.24 fold enrichment (6-mer frequency, TF over GST control)","1.18 fold enrichment (6-mer frequency, TF over GST control)","1.15 fold enrichment (6-mer frequency, TF over GST control)","1.17 fold enrichment (6-mer frequency, TF over GST control)","1.14 fold enrichment (6-mer frequency, TF over GST control)","1.3 fold enrichment (6-mer frequency, TF over GST control)","1.19 fold enrichment (6-mer frequency, TF over GST control)"
TACACA,"1.24 fold enrichment (6-mer frequency, TF over GST control)","1.15 fold enrichment (6-mer frequency, TF over GST control)","1.16 fold enrichment (6-mer frequency, TF over GST control)","1.27 fold enrichment (6-mer frequency, TF over GST control)","1.19 fold enrichment (6-mer frequency, TF over GST control)","1.13 fold enrichment (6-mer frequency, TF over GST control)","1.13 fold enrichment (6-mer frequency, TF over GST control)","1.21 fold enrichment (6-mer frequency, TF over GST control)"
TTTGGG,"1.39 fold enrichment (6-mer frequency, TF over GST control)","1.46 fold enrichment (6-mer frequency, TF over GST control)","1.3 fold enrichment (6-mer frequency, TF over GST control)","1.25 fold enrichment (6-mer frequency, TF over GST control)","1.29 fold enrichment (6-mer frequency, TF over GST control)","1.26 fold enrichment (6-mer frequency, TF over GST control)","1.32 fold enrichment (6-mer frequency, TF over GST control)","1.3 fold enrichment (6-mer frequency, TF over GST control)"
CCCGGA,"2.32 fold enrichment (6-mer frequency, TF over GST control)","2.8 fold enrichment (6-mer frequency, TF over GST control)","2.98 fold enrichment (6-mer frequency, TF over GST control)","3.97 fold enrichment (6-mer frequency, TF over GST control)","2.48 fold enrichment (6-mer frequency, TF over GST control)","3.77 fold enrichment (6-mer frequency, TF over GST control)","3.23 fold enrichment (6-mer frequency, TF over GST control)","2.89 fold enrichment (6-mer frequency, TF over GST control)"
CTCATC,"1.44 fold enrichment (6-mer frequency, TF over GST control)","1.5 fold enrichment (6-mer frequency, TF over GST control)","1.32 fold enrichment (6-mer frequency, TF over GST control)","1.39 fold enrichment (6-mer frequency, TF over GST control)","1.23 fold enrichment (6-mer frequency, TF over GST control)","1.44 fold enrichment (6-mer frequency, TF over GST control)","1.48 fold enrichment (6-mer frequency, TF over GST control)","1.37 fold enrichment (6-mer frequency, TF over GST control)"
CGGATG,"1.39 fold enrichment (6-mer frequency, TF over GST control)","1.62 fold enrichment (6-mer frequency, TF over GST control)","1.83 fold enrichment (6-mer frequency, TF over GST control)","3.14 fold enrichment (6-mer frequency, TF over GST control)","1.41 fold enrichment (6-mer frequency, TF over GST control)","1.75 fold enrichment (6-mer frequency, TF over GST control)","1.75 fold enrichment (6-mer frequency, TF over GST control)","1.5 fold enrichment (6-mer frequency, TF over GST control)"
TACGGA,"1.28 fold enrichment (6-mer frequency, TF over GST control)","1.34 fold enrichment (6-mer frequency, TF over GST control)","1.38 fold enrichment (6-mer frequency, TF over GST control)","1.47 fold enrichment (6-mer frequency, TF over GST control)","1.18 fold enrichment (6-mer frequency, TF over GST control)","1.51 fold enrichment (6-mer frequency, TF over GST control)","1.43 fold enrichment (6-mer frequency, TF over GST control)","1.39 fold enrichment (6-mer frequency, TF over GST control)"
